Drawing on PubChem BioAssay, this text covers inhibition for 18 compounds.

A number with no mark means an inactive call. The list shows a part of the results. Active and inactive are the calls of the source.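 How the source made its calls, unless noted: active means inhibition above the hit cutoff set in the earlier primary screen (cut at about 27% in these data); inactive means the rest.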

Test [1] concerns the target Protein phosphatase methylesterase 1 (Homo sapiens) (UniProt Q9Y570). The experiment in a line: PME-1 inhibitor activity retest, confirmation, biochemical, fluorescence polarization, FP-Rh probe, triplicate (AID 2171).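 Further: 0% = enzyme with DMSO and 100% = wells lacking PME-1.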 The note with it: recombinant PME-1, FP-Rh probe fluorescence polarization; at 5.9 µM; stronger effect = higher value.
Test [2] deals with Nuclear receptor coactivator 3 (Homo sapiens) (UniProt Q9Y6Q9). The experiment in a line: SRC3 coactivator transcriptional activity inhibitors, confirmation, cell-based, luminescence, quadruplicate (AID 588792;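 active means mean inhibition over 43.08%, the solvent-only control mean plus 3 SD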;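 further: 0% = DMSO treated cells and 100% = gossypol at 36 µM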). The following applies: HEK293 GAL4-SRC3 luciferase reporter, at 3.6 µM, stronger effect = higher value. In general terms: Reporter assays use an easily measured gene product as a stand-in for the process of interest.
Chain of Nuclear receptor coactivator 3 (Homo sapiens) (Q9Y6Q9 whole entry, looked up, the tested form may be a part): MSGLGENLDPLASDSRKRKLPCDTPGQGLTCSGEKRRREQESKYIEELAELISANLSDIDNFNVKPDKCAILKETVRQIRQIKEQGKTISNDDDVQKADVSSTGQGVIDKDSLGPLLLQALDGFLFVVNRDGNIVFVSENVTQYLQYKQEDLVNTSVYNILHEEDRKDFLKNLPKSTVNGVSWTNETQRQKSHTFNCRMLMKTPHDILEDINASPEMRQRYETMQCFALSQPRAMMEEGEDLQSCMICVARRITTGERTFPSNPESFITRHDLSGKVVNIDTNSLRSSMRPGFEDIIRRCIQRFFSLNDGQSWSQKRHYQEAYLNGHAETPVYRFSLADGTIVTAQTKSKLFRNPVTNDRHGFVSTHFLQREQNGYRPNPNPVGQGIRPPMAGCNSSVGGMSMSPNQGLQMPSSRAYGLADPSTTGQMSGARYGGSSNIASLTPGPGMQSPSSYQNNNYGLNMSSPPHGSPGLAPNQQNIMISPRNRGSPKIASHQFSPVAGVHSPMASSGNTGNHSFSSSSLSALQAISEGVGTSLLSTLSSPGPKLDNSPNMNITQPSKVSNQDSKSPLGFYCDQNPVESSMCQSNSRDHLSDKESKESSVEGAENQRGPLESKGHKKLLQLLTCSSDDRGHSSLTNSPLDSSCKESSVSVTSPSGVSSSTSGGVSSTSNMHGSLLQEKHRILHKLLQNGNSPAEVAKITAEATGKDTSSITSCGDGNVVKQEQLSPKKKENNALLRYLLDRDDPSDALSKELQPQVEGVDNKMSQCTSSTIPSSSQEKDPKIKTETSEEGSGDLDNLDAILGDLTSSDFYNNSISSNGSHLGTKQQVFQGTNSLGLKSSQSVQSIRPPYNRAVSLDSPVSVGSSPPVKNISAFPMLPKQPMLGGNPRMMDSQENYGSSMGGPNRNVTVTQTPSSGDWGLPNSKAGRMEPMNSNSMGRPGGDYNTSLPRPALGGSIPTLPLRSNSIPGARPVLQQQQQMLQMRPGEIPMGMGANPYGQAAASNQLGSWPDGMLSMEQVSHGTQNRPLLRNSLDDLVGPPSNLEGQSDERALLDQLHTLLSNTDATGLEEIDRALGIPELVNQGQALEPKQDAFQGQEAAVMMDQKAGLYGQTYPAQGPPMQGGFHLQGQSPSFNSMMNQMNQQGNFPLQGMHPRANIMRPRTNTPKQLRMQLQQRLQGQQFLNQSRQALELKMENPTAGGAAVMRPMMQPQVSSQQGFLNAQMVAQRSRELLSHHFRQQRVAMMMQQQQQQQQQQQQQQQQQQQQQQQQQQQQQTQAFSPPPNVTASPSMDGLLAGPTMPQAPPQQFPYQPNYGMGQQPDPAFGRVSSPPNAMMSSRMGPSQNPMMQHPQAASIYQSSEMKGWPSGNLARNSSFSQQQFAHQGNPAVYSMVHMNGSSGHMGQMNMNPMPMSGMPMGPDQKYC

In test [3] the test system is transactivating tegument protein VP16 (Human herpesvirus 1), Gal4-VP16 luciferase reporter. The experiment in a line: VP16 transactivation inhibitors, counter-screen for SRC3 inhibitor project, cell-based, luminescence, high throughput (AID 588794; in the data active means inhibition above about 30%). The following applies: mammalian cells, VP16-driven luciferase reporter luminescence; at 3.6 µM; stronger effect = higher value.
The target of test [4] is Nuclear receptor coactivator 1 (Homo sapiens) (UniProt Q15788). Briefly: SRC1 coactivator transcriptional activity inhibitors, confirmation, cell-based, luminescence, quadruplicate (AID 588820;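 active means mean inhibition above 46.68%, the untreated control wells mean plus 3 SD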;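 further: 0% = DMSO wells and 100% = gossypol 36 µM treated wells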). The note with it: HEK293 GAL4-SRC1 luciferase reporter, at 3.6 µM, stronger effect = higher value.
Chain of Nuclear receptor coactivator 1 (Homo sapiens) (Q15788 whole entry, looked up, the tested form may be a part): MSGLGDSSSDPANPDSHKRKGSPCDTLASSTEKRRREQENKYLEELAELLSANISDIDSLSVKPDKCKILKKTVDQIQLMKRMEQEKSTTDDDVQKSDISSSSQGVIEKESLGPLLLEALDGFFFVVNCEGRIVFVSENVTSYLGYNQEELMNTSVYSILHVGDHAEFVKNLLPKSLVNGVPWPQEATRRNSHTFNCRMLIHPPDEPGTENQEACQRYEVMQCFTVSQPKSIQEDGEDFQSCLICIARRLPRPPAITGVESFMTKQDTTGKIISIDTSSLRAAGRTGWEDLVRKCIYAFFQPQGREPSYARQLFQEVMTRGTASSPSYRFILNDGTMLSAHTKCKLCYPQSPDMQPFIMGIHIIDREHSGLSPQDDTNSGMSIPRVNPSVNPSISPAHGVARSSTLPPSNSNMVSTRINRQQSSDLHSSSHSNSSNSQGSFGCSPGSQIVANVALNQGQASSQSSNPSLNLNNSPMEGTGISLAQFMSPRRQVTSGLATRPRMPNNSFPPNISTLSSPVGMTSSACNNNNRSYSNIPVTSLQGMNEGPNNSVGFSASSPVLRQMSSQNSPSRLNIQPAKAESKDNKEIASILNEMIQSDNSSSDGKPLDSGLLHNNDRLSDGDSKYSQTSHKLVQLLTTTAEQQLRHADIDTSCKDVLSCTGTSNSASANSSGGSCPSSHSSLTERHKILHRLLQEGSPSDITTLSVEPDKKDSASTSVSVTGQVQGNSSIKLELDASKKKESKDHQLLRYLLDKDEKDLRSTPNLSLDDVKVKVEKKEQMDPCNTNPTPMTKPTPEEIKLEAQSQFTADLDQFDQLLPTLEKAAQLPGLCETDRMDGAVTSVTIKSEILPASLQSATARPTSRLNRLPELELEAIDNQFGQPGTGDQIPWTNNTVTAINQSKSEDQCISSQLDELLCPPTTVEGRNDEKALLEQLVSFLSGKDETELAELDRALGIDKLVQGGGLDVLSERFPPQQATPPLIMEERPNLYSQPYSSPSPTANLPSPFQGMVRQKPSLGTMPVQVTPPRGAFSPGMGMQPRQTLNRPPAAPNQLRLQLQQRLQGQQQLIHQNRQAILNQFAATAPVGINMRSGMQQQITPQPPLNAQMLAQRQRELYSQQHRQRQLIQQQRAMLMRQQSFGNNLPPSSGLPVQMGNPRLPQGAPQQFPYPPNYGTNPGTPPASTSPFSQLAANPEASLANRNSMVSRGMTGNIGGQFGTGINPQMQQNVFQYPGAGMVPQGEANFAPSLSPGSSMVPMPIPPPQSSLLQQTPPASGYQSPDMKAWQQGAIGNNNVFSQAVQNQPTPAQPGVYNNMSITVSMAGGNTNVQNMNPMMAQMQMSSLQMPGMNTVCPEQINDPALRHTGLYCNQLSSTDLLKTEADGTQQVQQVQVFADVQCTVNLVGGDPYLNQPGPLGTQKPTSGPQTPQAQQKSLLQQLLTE
A short description of test [5]: VP16 transactivation inhibitors, counter-screen for SRC1 inhibitor project, cell-based, luminescence, high throughput (AID 588824; in the data active means inhibition above about 25%). The note with it: cell-based VP16 transactivation luciferase luminescence; at 3.6 µM; stronger effect = higher value. A general note: Counterscreens check selectivity or assay interference.
Test [6] has as its system transactivating tegument protein VP16 (Human herpesvirus 1). Briefly: VP16 transactivation reporter inhibitors, counter-screen for SRC2 inhibitor project, cell-based, luminescence, single concentration (AID 652007; in the data active means inhibition above about 36%). The following applies: cell-based VP16 transactivation luciferase reporter, at 8.9 µM, stronger effect = higher value.
Test [7] has as its target Nuclear receptor coactivator 2 (Homo sapiens) (UniProt Q15596). The experiment in a line: SRC2 coactivator transcriptional activity inhibitors, confirmation, cell-based, luminescence, HEK293, triplicate (AID 652008;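 active means mean inhibition above 46.5%, the solvent-only control mean plus 3 SD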;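 further: 0% = DMSO-treated cells and 100% = Gossypol at 36 µM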). The note with it: HEK293 GAL4-SRC2 luciferase reporter, at 8.9 µM, stronger effect = higher value.
The target of test [8] is Serine protease HTRA1 (Homo sapiens) (UniProt Q92743). Briefly: HTRA1 protease inhibitors, retest, confirmation, biochemical, fluorescence polarization (AID 540248;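 active means mean inhibition over three repeats above a set limit taken from the earlier primary screen, cut at about 37% in these data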;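 further: 0% = HTRA1 with DMSO and 100% = wells lacking HTRA1; inhibitors block probe binding so polarization drops and inhibition rises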). The following applies: recombinant HTRA1, FP-rhodamine activity-based probe, at 5.96 µM, stronger effect = higher value. On the technique in general: In fluorescence polarisation assays a small probe gives low polarisation when free and higher when bound to something large.

Test [9] can be described thus: StAR promoter reporter inhibitors, counter-screen for LRH-1 inverse agonist project, cell-based, luminescence, high throughput (AID 651611; in the data active means inhibition above about 28%). The note with it: StAR promoter luciferase reporter counterscreen, at 3.6 µM, stronger effect = higher value.
In test [10] the target is Nuclear receptor subfamily 5 group A member 2 (Homo sapiens) (UniProt O00482). Briefly: LRH-1 (NR5A2) inverse agonists, retest, confirmation, cell-based, luminescence (AID 651613; in the data active means inhibition above about 42%;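 further: HEK293T cells co-transfected with LRH-1 and StAR promoter luciferase reporter; 0% = vehicle wells and 100% = parental cells lacking receptor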). The note with it: cell-based LRH-1 luciferase reporter, inverse agonism; at 3.6 µM; stronger effect = higher value.
Chain of Nuclear receptor subfamily 5 group A member 2 (Homo sapiens) (O00482 whole entry, looked up): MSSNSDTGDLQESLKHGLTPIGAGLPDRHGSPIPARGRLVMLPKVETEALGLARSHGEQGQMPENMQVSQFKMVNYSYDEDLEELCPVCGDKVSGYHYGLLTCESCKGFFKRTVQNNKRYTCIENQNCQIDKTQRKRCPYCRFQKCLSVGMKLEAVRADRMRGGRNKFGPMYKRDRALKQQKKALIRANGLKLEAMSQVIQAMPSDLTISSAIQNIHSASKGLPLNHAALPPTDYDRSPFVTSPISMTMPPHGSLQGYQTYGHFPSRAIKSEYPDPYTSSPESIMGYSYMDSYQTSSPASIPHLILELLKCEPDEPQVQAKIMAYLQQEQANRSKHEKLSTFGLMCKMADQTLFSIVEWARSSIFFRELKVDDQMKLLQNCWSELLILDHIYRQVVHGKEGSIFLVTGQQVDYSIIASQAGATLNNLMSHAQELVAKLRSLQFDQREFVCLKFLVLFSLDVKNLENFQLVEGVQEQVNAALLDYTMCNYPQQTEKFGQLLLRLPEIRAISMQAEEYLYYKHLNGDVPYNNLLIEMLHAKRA
For test [11], the target named is Steroidogenic factor 1 (Homo sapiens) (UniProt Q13285). Briefly: SF1 (NR5A1) inverse agonists, counter-screen for LRH-1 inverse agonist project, cell-based, luminescence, high throughput (AID 651614; in the data active means inhibition above about 44%;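 further: cells cotransfected with StAR promoter reporter and SF1 expression vector; 0% = vehicle on cells with receptor and 100% = vehicle on cells lacking receptor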). The note with it: cell-based SF1 luciferase reporter, at 3.6 µM, stronger effect = higher value.
Chain of Steroidogenic factor 1 (Homo sapiens) (Q13285 whole entry, looked up, the tested form may be a part): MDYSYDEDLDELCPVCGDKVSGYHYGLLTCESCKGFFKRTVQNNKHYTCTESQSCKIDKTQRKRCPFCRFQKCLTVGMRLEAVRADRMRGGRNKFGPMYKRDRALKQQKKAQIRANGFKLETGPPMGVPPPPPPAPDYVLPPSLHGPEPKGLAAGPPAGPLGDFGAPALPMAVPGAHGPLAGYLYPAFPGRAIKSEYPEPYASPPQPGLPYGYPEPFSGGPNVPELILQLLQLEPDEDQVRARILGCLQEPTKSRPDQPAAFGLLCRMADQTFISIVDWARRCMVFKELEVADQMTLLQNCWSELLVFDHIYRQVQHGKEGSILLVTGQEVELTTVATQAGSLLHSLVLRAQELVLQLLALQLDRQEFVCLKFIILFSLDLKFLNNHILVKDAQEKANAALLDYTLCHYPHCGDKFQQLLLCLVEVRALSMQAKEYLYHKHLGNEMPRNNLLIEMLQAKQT
A short description of test [12]: VP16 transactivation reporter inhibitors, counter-screen for LRH-1 inverse agonist project, cell-based, luminescence, high throughput (AID 651615; in the data active means inhibition above about 33%). The following applies: Gal4-VP16 luciferase reporter cells, at 3.6 µM, stronger effect = higher value.

Chain of Protein phosphatase methylesterase 1 (Homo sapiens) (Q9Y570 whole entry, looked up, the tested form may be a part): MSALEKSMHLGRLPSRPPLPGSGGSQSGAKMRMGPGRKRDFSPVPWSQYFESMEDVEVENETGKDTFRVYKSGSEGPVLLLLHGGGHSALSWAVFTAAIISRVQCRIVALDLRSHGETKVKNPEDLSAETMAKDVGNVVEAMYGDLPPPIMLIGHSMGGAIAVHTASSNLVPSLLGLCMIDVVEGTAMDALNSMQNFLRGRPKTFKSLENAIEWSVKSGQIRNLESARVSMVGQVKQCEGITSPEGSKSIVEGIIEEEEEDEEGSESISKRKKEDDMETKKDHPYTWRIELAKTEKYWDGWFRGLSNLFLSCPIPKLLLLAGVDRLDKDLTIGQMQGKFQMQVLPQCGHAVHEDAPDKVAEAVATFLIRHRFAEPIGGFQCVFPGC

With `COC(=O)c1cc(C)nc2c1C(=O)C(=O)C=C2N1CCOCC1`, the inhibition is 40% (active) in test [1]; 69.5% (active) in test [2]; 54.7% (active) in [3]; -43.5% in test [4]; 52.3% (active) in [5]; 54.2% (active) in test [6]. The inhibition in test [7] is 99.2% (active).

Take `Nc1cc(N)cc(-c2nc3ccccc3[nH]2)c1`: the inhibition in [1] is 3.51%.

For the compound `O=C(Nc1ccc(OC(F)(F)F)cc1)c1ccc2c(c1)no[n+]2[O-]`, the inhibition in test [1] is 61.4% (active); in test [8], 69.4% (active); in [6], -77.2%; in test [7] it was -55.7%.

For the compound `CCn1nc([N+](=O)[O-])c(C(C#N)c2nc3cc(C(F)(F)F)ccc3s2)c(Cl)c1=O` (stereo not given), the results for the inhibition in test [1], in test [2] and in test [3] were 67.1% (active), 10.4% and 12.3%, respectively.

On to `COc1ccc(S(=O)(=O)/N=C2\C=C(Nc3ccc(O)cc3)C(=O)c3ccccc32)cc1`, for which the inhibition is 63.2% (active) in [1]; 94.1% (active) in test [2]; 92.8% (active) in test [3]; 85% (active) in [4]; 90.8% (active) in [5]; 92% (active) in test [9]. In addition, the inhibition is 107% (active) in test [10]; 96.7% (active) in [11]; 97.2% (active) in [12]; 67% (active) in test [6]; 73% (active) in [7].

Regarding `Oc1ccc(Nc2nc3ccccc3nc2Nc2ccc(O)cc2)cc1`, the inhibition in test [1] is -0.74%.

Regarding `Cc1ccc(C(C)C)c(OCc2ccc(C(=O)N/N=C/c3ccc(O)cc3O)cc2)c1`, the inhibition was -0.21% in [1]; 77.2% (active) in [2]; 78.3% (active) in test [3]; 67% (active) in [4]; 77% (active) in test [5]; 80.8% (active) in test [9]. Besides, the inhibition was 100% (active) in [10]; 80.9% (active) in test [11]; 71.2% (active) in test [12]; 20.9% in test [6]; 68.3% (active) in test [7].

For the compound `COc1cccc(N2CCN(c3ncnc4c3[nH]c3ccc(F)cc34)CC2C)c1` (stereo not given), the inhibition is 26.7% (active) in test [1]; 95.2% (active) in [2]; 93.4% (active) in test [3]; 86.7% (active) in test [4]; 91.8% (active) in [5]; 93.4% (active) in test [9]. Also, the inhibition was 108% (active) in test [10]; 97.8% (active) in [11]; 97.2% (active) in test [12]; 95.4% (active) in [6]; 99.5% (active) in test [7].

`C=CCn1c(SCC(=O)N2CCCC2=O)nc2sc(CC)cc2c1=O`: in [1], the inhibition is 11.2%.

For the compound `Cc1cc([N+](=O)[O-])ccc1-c1ccc(C2Nc3ccccc3C(=O)N2O)o1` (stereo not given), the inhibition in [1] is 25%; in test [2], 23.6%; in test [3], 1.31%.

Turning to `CCN1/C(=C/C=C/c2oc3ccc(-c4ccccc4)cc3[n+]2CC)Oc2ccc(-c3ccccc3)cc21`, the inhibition in test [1] was -81.5%; in test [2], 98.3% (active); in test [3], 95.4% (active); in test [4] it was 71.9% (active); in test [5] it was 94.2% (active); in test [9], 92.2% (active). In addition, the inhibition in test [10] is 110% (active); in test [11] it was 97.2% (active); in test [12] it was 96.4% (active).

Turning to `N#C/C(=N\Nc1cccc([N+](=O)[O-])c1)C(=O)c1ccc(Br)cc1`, the values for the inhibition in [1], in test [2] and in test [3] were 29.5% (active), 4.19% and 26.8%, respectively.

As for `Brc1ccc(N/N=C(/N=Nc2nn[nH]n2)c2ccccc2)cc1`, the inhibition in test [1] was 57.1% (active); in [2], 83.2% (active); in test [3] it was 80.2% (active).

Take `Nc1ccc2c(c1)C(=O)C(=O)c1ccccc1-2`: the inhibition in [1] is 36.4% (active); in [2] it was 96.7% (active); in test [3], 95.3% (active); in test [4], 87% (active); in test [5] it was 93% (active); in test [9], 98.5% (active). Further, the inhibition in test [10] was 110% (active); in test [11], 98.9% (active); in [12], 99.1% (active); in test [6], 97% (active); in test [7], 98.8% (active).

For the compound `COc1ccc(-c2csc(NC(=O)c3ccccc3NS(=O)(=O)c3ccc(F)c(F)c3)n2)cc1`, the inhibition is -5.29% in [1]; 69.3% (active) in test [2]; 71.4% (active) in [3]; 55% (active) in test [4]; 81.9% (active) in test [5].

Turning to `O=c1c2ccccc2nc(N/N=C/c2c(O)ccc3ccccc23)n1O`, the inhibition in [1] was 43.9% (active); in [2] it was 55.4% (active); in test [3], 78.8% (active); in [4], 20.9%; in test [5], 76.4% (active); in [9], 81.4% (active). For the same compound, the inhibition in [10] is 101% (active); in test [11], 90.2% (active); in [12], 78.3% (active).

In the case of `Oc1ccccc1N=Nc1nc(-c2ccccc2)c(-c2ccccc2)[nH]1`, the inhibition in test [1] was -3.97%; in test [2], 81.4% (active); in test [3], 76.4% (active); in test [4], 76.5% (active); in test [5], 71% (active); in test [9] it was 86.9% (active). Also, the inhibition is 98.3% (active) in test [10], 84% (active) in test [11] and 65.3% (active) in [12].

Consider `COc1ccc(OC)c2[nH]c(C(=O)N/N=C/c3ccccc3O)cc12`, for which the inhibition in test [1] is -0.45%; in test [2] it was 30.1%; in [3] it was 39.2% (active).

In general, inhibition refers to the change of the read-out against control, counted positive when it falls.
